Bioassay records (PubChem BioAssay)
MsrA inhibitor – inhibits bovine methionine sulfoxide reductase A | purified bovine MsrA, absorbance read-out | inhibition, % at 15.5 µM | 360,000 tested, 0.75% active; in the data active = inhibition above about 4.5%;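 also: 0% = vehicle wells with enzyme and 100% = reference inhibitor wells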
ZTA DNA inh – counter-screen for EBNA-1 inhibitors: inhibitors of Epstein-Barr virus ZTA; ZTA-DNA binding, fluorescence polarization; inhibition, % at 11 µM; 320,000 tested, 0.15% active; in the data active = inhibition above about 33%
PP5 primary – inhibitors of human protein phosphatase 5 (PP5) | P53041 | purified PP5c, OMFP substrate fluorescence | inhibition, % at 6.7 µM | 320,000 tested, 0.18% active | AID 1987;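 active = inhibition above the campaign's mean inhibition across all tested compounds plus 3 SD, cut at about 9.5% in these data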;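 also: 0% = DMSO only and 100% = 100 µM cantharidin control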
Target sequence (P53041 whole entry, looked up): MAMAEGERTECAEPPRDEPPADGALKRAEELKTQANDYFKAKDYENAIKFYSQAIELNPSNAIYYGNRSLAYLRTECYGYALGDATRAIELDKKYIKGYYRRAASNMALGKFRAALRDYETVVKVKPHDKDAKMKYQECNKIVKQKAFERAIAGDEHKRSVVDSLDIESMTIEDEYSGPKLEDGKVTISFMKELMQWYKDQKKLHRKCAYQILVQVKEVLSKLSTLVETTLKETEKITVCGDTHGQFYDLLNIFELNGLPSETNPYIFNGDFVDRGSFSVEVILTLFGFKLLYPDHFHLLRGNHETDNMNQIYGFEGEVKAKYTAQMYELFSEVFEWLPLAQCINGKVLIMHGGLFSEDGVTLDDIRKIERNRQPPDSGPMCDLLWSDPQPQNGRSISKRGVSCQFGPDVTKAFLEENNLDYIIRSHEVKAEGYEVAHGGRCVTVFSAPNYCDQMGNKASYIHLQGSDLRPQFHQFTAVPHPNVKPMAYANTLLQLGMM
EBNA-1 inhibitor – blocks EBNA-1 binding to DNA. EBNA-1 DNA binding, fluorescence polarization. inhibition, % at 14.8 µM. 300,000 tested, 0.34% active; in the data active = inhibition above about 28%
PP1 inh – blocks human PP1-alpha phosphatase, a PP5 counter-screen; purified PP1alpha, OMFP fluorescence; P62136; AID 2235; 320,000 tested, 0.9% active; inhibition, % at 6.7 µM;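 active = inhibition above the mean inhibition of all tested compounds plus 3 SD, computed separately for each screening campaign, cut at about 15% in these data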
bovine MsrA act – bovine methionine sulfoxide reductase A activation; purified bovine MsrA, absorbance read-out; activation, % at 10.6 µM; 360,000 tested, 0.3% active; in the data active = activation above about 7.5%;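 also: 0% = vehicle and 100% = reference activator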
PP1 inh confirm – confirmation of human PP1 phosphatase inhibitors; purified PP1alpha, OMFP substrate fluorescence; shares compounds with PP1 inh; 1,900 tested, 52% active; inhibition, % at 6.7 µM;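 active = mean PP1 inhibition above a set limit taken from the earlier primary screen, cut at about 15% in these data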
PP5 counter – PP5 phosphatase inhibition, counter-screen for PP1 inhibitors | shares compounds with PP1 inh | purified PP5c, OMFP fluorescence | inhibition, % at 6.7 µM | 1,900 tested, 4% active;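 active = mean PP5 inhibition over triplicate wells above about 9.5% taken from the earlier PP1 screen, limit read from the data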
* hit, by the source's call; x = not tested or not shown. Rows were chosen to be rich in hits. Some 2.3% of all compounds tested hit in one or more screens of this group.

SMILES	MsrA inhibitor	ZTA DNA inh	PP5 primary	EBNA-1 inhibitor	PP1 inh	bovine MsrA act	PP1 inh confirm	PP5 counter
COc1ccc(N2C3=C(CC4=C2CCCC4=O)C(=O)CCC3)cc1	0	-3	0	-1	34*	-4	3	4
Cc1c(CCOC(=O)C23CC4(C)CC(C)(CC(C)(C4)C2)C3)sc[n+]1CC(=O)c1ccccc1	-1	-21	4	6	21*	3	-1	5
O=C(Cn1cc[n+](CC(=O)c2ccc(Cl)cc2Cl)c1)c1ccc(Cl)cc1Cl	0	10	-2	5	18*	-3	-11	-2
CC(C)Cn1c(N)c(C(=O)COC(=O)/C=C/c2ccccc2)c(=O)n(C)c1=O	-2	1	3	-13	37*	-6	0	-1
O=C(N/N=C/C=C/c1cccc([N+](=O)[O-])c1)c1ccncc1	-2	-5	0	4	0	-3	x	x
CC(=O)c1c(OCC(=O)O)ccc2c(C)cc(=O)oc12	1	-19	2	5	4	-4	x	x
Fc1cccc(CSc2ccc3nnc(-c4ccccn4)n3n2)c1	-1	5	2	-4	18*	-15	1	-5
Cc1cc(C(=O)N/N=C/c2ccc(-c3cccc(Cl)c3Cl)o2)n[nH]1	0	12	3	13	4	1	x	x
CCNc1nc(NCC)nc(C(=O)NN)n1	0	11	1	0	24*	-1	4	0
Cc1cc(Br)ccc1NC(=O)C1C2CCC(O2)C1C(=O)O (stereo unspecified)	-1	-6	63*	-4	55*	-3	9	16*
CC(O)CSc1nc2c(c(=O)[nH]c(=O)n2C)n1Cc1ccccc1Cl (stereo unspecified)	0	x	x	x	x	-4	x	x
O=C(N/N=C/c1ccc2c(c1)OCO2)c1cccc(NC(=O)c2ccccc2Cl)c1	2	5	2	2	3	2	x	x
CC1(C(=O)NS(=O)(=O)c2ccccc2C(F)(F)F)CCN1C(=O)C1CCCCC1 (stereo unspecified)	1	x	x	x	x	-5	x	x
CCOC(=O)CSc1nc2c(sc(=S)n2-c2ccccc2OC)c(=O)n1-c1ccccc1OC	1	-9	1	11	-3	-13	x	x
C=CCNC(=O)C1COc2ccccc2O1 (stereo unspecified)	3	5	0	-2	-7	-2	x	x
O=C(/C=C/c1ccccc1)NCCc1ccccc1	1	0	0	-1	35*	-2	-1	-5
O=c1[nH]c(C2CCN(S(=O)(=O)c3ccc4c(c3)OCCO4)CC2)nc2c1nnn2Cc1ccccc1F	0	-3	3	-12	5	0	x	x
Cc1cc(N2C(=O)C(O)=C(C(=O)c3cc4ccccc4o3)C2c2ccc(OC(C)C)cc2)no1 (stereo unspecified)	1	13	0	8	23*	-2	34*	-2
CCCCCCCCN1C(=O)[C@@H](CC(=O)NCCCN2CCCC2=O)C[C@@]2(C(=O)OC)C1=C[C@H](C(C)(C)C)O[C@@H]2C	-1	x	x	x	x	x	x	x
CC(C)(C)c1ccc(NC(=O)COc2ccc(-n3ccnc3)cc2)cc1	0	0	2	-6	18*	-2	4	-1
Cc1nc2ccc(NS(=O)(=O)c3ccc(Br)cc3)cc2s1	0	6	1	x	0	-2	x	x
C(=N\Nc1ccc2nncn2n1)/c1ccco1	3	2	2	-4	1	-6	x	x
Cc1noc(/C=C/c2ccco2)c1S(=O)(=O)N1CCC(C(=O)N2CCc3ccccc3C2)CC1	x	-14	6	-4	19*	-6	26*	2
CN(C)c1ccc(N=Nc2ccc(S(N)(=O)=O)cc2)cc1	1	5	4	0	20*	0	13	-4
COc1ccc(CCNc2nc(-c3ccccn3)cs2)cc1OC	1	-5	3	8	47*	0	41*	-5
Cc1c(C)n(C)c2ccc(C(=O)NCCCN3CCCC3)cc12	0	-3	2	-7	-2	-2	x	x
